Source: PubChem
Only a selection was taken, and hits are over-represented in it overall.
Pf Dd2 growth = qHTS Primary assay for Inhibitors of Plasmodium falciparum Dd2 growth in vitro; P. falciparum Dd2 growth, SYBR Green, 72 h; Potency, µM (highest dose often 28.9 µM), for inactives: at the highest dose activity, negative = inhibition, most hits filed as inhibitors; 120,000 tested, 4.3% active; AID 1347417, 2020; active means well fitted inhibition curve with a large enough effect;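 further: plate controls were DMSO vehicle for no effect and reference drug for full effect; nearly all actives have a fitted effect of over 65% in size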
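Readout: SYBR Green fluorescence, 485 nm excitation, 535 nm emission, after ~16 h lysis at 37C. Before that, Dd2-infected red cells (2.5% hematocrit) grew 72 h with compound, 29 uM top final concentration.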
An asterisk follows results filed as active; i = inactive; [ ] = dose if it differs, or a comment. Potency means the concentration at half of the fitted maximal effect.

SMILES	Pf Dd2 growth
O=c1c2cc3c(cc2n(Cc2cccc(Cl)c2)c(=O)n1Cc1nc(-c2ccccc2)no1)OCO3	16%
OCC1(CN2CCCC2)CCN(Cc2cccc(O)c2)CC1	-6%
O=C(c1ccccc1)N1CCC(Oc2ccccc2F)(C(=O)O)CC1	-17%
COCCN1C(=O)c2ccccc2C(C(=O)Nc2nc3ccccc3s2)C12CCCC2 (configuration not stated)	6.3µM*
O=C(c1ccnc(-c2ccncc2)c1)N1CCCC1	-7%
Cn1ccnc1C(=O)N1CCCCCCNC(=O)[C@@H]2C[C@@H](c3nc(Cc4ccccc4)no3)C[C@@H]21	-5%
O=C(c1cc(-c2ccc(Br)cc2)n[nH]1)N1CCN(S(=O)(=O)c2ccc(Br)s2)CC1	8.9µM*
O=S(=O)(Cc1ccccc1)N1CCC(Cc2nncn2-c2ccccc2)CC1	i
COc1ccc(NC(=O)C(=O)NCCc2ccccc2)cc1OC	28%
O=C(NCCSc1c(-c2ccc(Cl)cc2)[nH]c2ccccc12)c1ccc(S(=O)(=O)N2CCOCC2)cc1	8.9µM*
Cc1cc2nc3n(c(=O)c2n1CC(=O)NC1CCCCC1)CCCCC3	i
CCCC(=O)Nc1ccc2nc(SCc3ccc(C)cc3)sc2c1	8.9µM*
COC(=O)[C@@H]1Cc2c([nH]c3ccccc23)[C@H]2C[C@@H](NCCO)C[C@@H](c3ccc(F)cc3)N21	i
Cc1ccc(C(=O)N2CCCC(n3cc(-c4nc(C(C)C)no4)nn3)C2)cc1 (configuration not stated)	-18%
COc1cc(CN2CCN(S(=O)(=O)c3ccccc3)CC2)cc(OC)c1O	-8%
Cc1cccc(CSc2nc3c([nH]c4ccccc43)c(=O)n2C)c1	27%
CCc1cccc(NC(=O)c2c(C)oc3ncnc(N4CCCCC4)c23)c1	-10%
Cc1ccc(C(=O)N2CCC3(CC2)c2nccn2-c2ccccc2CN3C)s1	i[5.79 µM]
CCOCCCNC(=O)N1CC(c2nnc(-c3ccncc3)o2)C2(CCOCC2)C1 (configuration not stated)	4%
O=C(c1cc(F)ccc1Cl)N1CCC(n2cc(-c3nc(C4CC4)no3)nn2)C1 (configuration not stated)	i
O=C(CCc1ccccc1)N1CC(Oc2ccc(-c3nc(-c4ccccc4)no3)cc2)C1	0%[5.79 µM]
Cc1ccn(CCC(=O)N2C[C@@H](C(=O)O)[C@H](c3ccccc3C)C2)n1	-9%
OCc1ccc(-c2cc(-c3ccncc3)c3cncn3c2)cc1	-6%[44.1 µM]
Cc1ccccc1CCC1CCCN(C(=O)CCc2cnccn2)C1 (configuration not stated)	i
CCN1c2cc(C(=O)NCc3ccc(C)c(C)c3)ccc2C(=O)N2CCCCC21 (configuration not stated)	i
SMILES	Pf Dd2 growth
COc1ccccc1Nc1cc(C(=O)NCc2cccs2)c2ccccc2n1	-9%
CC(C)c1nc2c(NC(=O)COc3ccccc3)cccn2n1	i
CCC(=O)OCc1cc(=O)n2nc(C3CC3)sc2n1	i
COC(=O)[C@@H]1Cc2c([nH]c3ccccc23)[C@H]2C[C@@H](NC3CC3)C[C@@H](c3ccc(F)cc3)N21	4.5µM*
CCOc1ccc(NC(=O)c2c(NCc3cccnc3)sc3c2CCC(C)C3)cc1 (configuration not stated)	i
Clc1ccc(-c2nnc([C@H]3CCN(C4CCCCC4)C3)o2)cc1	i
Cc1cc(C(=O)Nc2ccc([C@H]3OCC(=O)N(CC(=O)N(C)C)[C@@H]3CO)cc2)no1	-7%[44.1 µM]
COc1ccc(OC)c(NC(=O)c2cnc(N3CCCC3)nc2C)c1	26%
O=C(CSc1nc2cc(C(=O)NC3CCCC3)ccc2c(=O)n1CC1CCCO1)c1cccc(Cl)c1 (configuration not stated)	10µM*
C#CCNC(=O)c1nc(-c2cccnc2)c2ccccn12	i
O=C1CN(C(=O)c2ccc(S(=O)(=O)N3CCCC3)cc2)C(c2ccccc2)c2cc(F)ccc2N1 (configuration not stated)	-3%
O=C(c1ccccc1F)N1CCC(N2CCCOC2=O)CC1	-8%
COCCCNc1ccc2nnc(-c3ccc(C)cn3)n2n1	i
CCCCCNC(=O)CC(c1cccc(OC)c1OC)c1c[nH]c2c(CC)cccc12 (configuration not stated)	-21%
CCC1=C(c2ccc(C)cc2)S(=O)(=O)N=C1N1CCC(C(=O)NCCc2cccc(OC)c2)CC1	7.9µM*
COc1ccc(CNC(=O)c2cnn(-c3ccc(OC)cc3)c2C2CCN(C(=O)OC(C)(C)C)CC2)cc1	-23%
CC(C)N1CC[C@@H]2[C@H]1C(=O)NC[C@H](CCC(=O)N1CCC(O)CC1)N2C	40%[44.1 µM]
COc1ccc(-c2cc3ccc(O)c(CN4CCCC4)c3oc2=O)cc1	5.6µM*
Cc1cccc2nc(-c3ccccn3)c(Nc3ccc(F)cc3)n12	3.2µM*
COc1cncc(N2C[C@H]3[C@H](C2)[S+](=O)([O-])C(C)(C)C(=O)N3Cc2ccccc2)c1	-16%[44.1 µM]
COc1ccc(-n2cc(C(=O)NCc3ccc(Cl)cc3)c3ccccc3c2=O)cc1	-15%
CC(=O)NC1(C)CCN(Cc2cnc(-c3cccc(N(C)C)c3)s2)CC1	12%[44.1 µM]
CCCS(=O)(=O)N1C[C@@H](Oc2ccccc2)C[C@@H]1C(=O)NCCOC	1%
CCOc1ccc(N(CC(=O)NCc2ccc(C)cc2)S(=O)(=O)c2c(C)[nH]c(=O)[nH]c2=O)cc1	-4%
O=C(N[C@@H]1CN(Cc2cccc(F)c2)C[C@H]1CO)c1ccccc1	i
SMILES	Pf Dd2 growth
CC(=O)N(C1CCOCC1)C1CCN(C(=O)c2ccccc2)CC1	22%
O=C(c1cccc(Cl)c1)N1CCC2(C1)NC(=O)N(Cc1ccc(Cl)cc1)C2=O (configuration not stated)	i
CN1CCN(c2cc(=O)c3ccnc(-c4ccc(Cl)cc4)c3o2)CC1	i
CC(=O)NCCCC(=O)N1Cc2ccccc2OC2(CCN(C(=O)N(C)C)CC2)C1	-4%
O=C(c1c(F)cccc1F)N1CCCC2(C1)NC(=O)N(Cc1ccccc1)C2=O (configuration not stated)	-5%
COc1ccc(CCNC(=O)CCc2c(C)nc3cc(-c4cccc(F)c4)nn3c2C)cc1OC	-7%
c1ccc(OCCCn2cc(-c3cncnc3)nn2)cc1	-9%
O=C(COc1cccc(-c2nnc3n2CCCC3)c1)NCc1ccccc1	i
COC(=O)c1scc(-c2ccc(C)cc2)c1S(=O)(=O)Nc1cccc(Cl)c1C	i
CN1CCCN(CCC(=O)N2CCC3(CC2)OCCCC3O)CC1 (configuration not stated)	-9%
Clc1cccc(Nc2cnc3ccc(N4CCOCC4)nn23)c1	-9%[44.1 µM]
COCCOC1CN(C2CCNCC2)C12CCCCC2 (configuration not stated)	7%
CCCN1CCC2(CCN(C(=O)c3ccc(F)cc3)CC2)Oc2ccccc21	i
CN(C)c1ccc(-c2nc3ccc(Cl)cn3c2Nc2ccc3c(c2)OCCO3)cc1	i
NCCC(=O)N1Cc2ccccc2CC2(CCCCN2CC2CCNCC2)C1 (configuration not stated)	18%
